Assay results published in PubChem BioAssay (NCI).
The panel holds about 83,000 compounds, 20% with a hit somewhere; the sample as a whole holds those more often.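 The test compound was applied at a single concentration to cells in 96-well plates for 48 hours, and percent growth was recorded.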 Calls of active or inactive are those of the source. How the source made its calls: active means growth percent below 10; inactive means the rest.

Legend:
Experiment in all cases: NCI-60 one-dose screen, 48 h (100 = growth as untreated, 0 = no growth, -100 = all killed)
Details in all cases: 10 µM unless noted
SR leukemia = system: SR leukemia
RPMI-8226 leukemia = system: RPMI-8226 leukemia
OVCAR-8 ovarian = system: OVCAR-8 ovarian
OVCAR-5 ovarian = system: OVCAR-5 ovarian
OVCAR-4 ovarian = system: OVCAR-4 ovarian
SK-OV-3 ovarian = system: SK-OV-3 ovarian
IGROV1 ovarian = system: IGROV1 ovarian
OVCAR-3 ovarian = system: OVCAR-3 ovarian
HS 578T breast = system: HS 578T breast
NCI/ADR-RES ovarian = system: NCI/ADR-RES ovarian

Measured: growth

Nc1nc(N)c2c(n1)NC(c1ccc(C(F)(F)F)cc1)CC(c1ccc(Nc3nc(NCCO)nc(N4CCOCC4)n3)cc1)=N2 (stereo not given)
inactive: RPMI-8226 leukemia 28.9% | OVCAR-8 ovarian 60.2% | OVCAR-5 ovarian 97.6% | OVCAR-4 ovarian 79.5% | SK-OV-3 ovarian 99.7% | IGROV1 ovarian 72.6% | OVCAR-3 ovarian 61.2% | HS 578T breast 58.5% | NCI/ADR-RES ovarian 97.5%
active: SR leukemia 5.13%

CCCCCc1ccc(S(=O)(=O)Nc2cccc(-c3csc(NC(=O)CCCCCN4CCN(C)CC4)n3)c2)cc1
inactive: OVCAR-8 ovarian 81.9% | OVCAR-5 ovarian 88.8% | OVCAR-4 ovarian 71.4% | SK-OV-3 ovarian 97.9% | IGROV1 ovarian 69.6% | OVCAR-3 ovarian 37.1% | HS 578T breast 72.2% | NCI/ADR-RES ovarian 89.8%
active: SR leukemia -31.4% | RPMI-8226 leukemia -22.5%

COc1ccc2c(c1)c(CC(=O)[Se]CCC#N)c(C)n2C(=O)c1ccc(Cl)cc1
inactive: RPMI-8226 leukemia 50.9% | OVCAR-5 ovarian 29% | OVCAR-4 ovarian 31.6% | SK-OV-3 ovarian 22.3%
active: SR leukemia 4.36% | OVCAR-8 ovarian 6.32% | IGROV1 ovarian -55.6% | OVCAR-3 ovarian -30.7% | HS 578T breast -14.2% | NCI/ADR-RES ovarian -1.67%

Nc1cc(F)ccc1NC(=O)c1ccc(NC(=O)C/C=C/c2cccnc2)cc1
active: RPMI-8226 leukemia 6.2%
inactive: SR leukemia 29.3% | OVCAR-8 ovarian 29.9% | OVCAR-5 ovarian 37.2% | OVCAR-4 ovarian 48% | SK-OV-3 ovarian 54.5% | IGROV1 ovarian 27.9% | OVCAR-3 ovarian 45.1% | HS 578T breast 49% | NCI/ADR-RES ovarian 51%

CCCn1cnc2c(c1=N)C(c1ccc(Cl)cc1)c1sc3c(CC)cccc3c1O2 (stereo not given)
inactive: SR leukemia 24.2% | OVCAR-8 ovarian 20.5% | OVCAR-5 ovarian 29% | OVCAR-4 ovarian 89.1% | SK-OV-3 ovarian 29.7% | IGROV1 ovarian 18.4% | NCI/ADR-RES ovarian 10.4%
active: RPMI-8226 leukemia -5.3% | OVCAR-3 ovarian 6.2% | HS 578T breast 4.18%

COc1cc2c(cc1OC)C(Sc1ccc(C)cc1)c1c(nc(N)c(C#N)c1N)O2 (stereo not given)
active: SR leukemia -4.56% | RPMI-8226 leukemia -19.2% | OVCAR-8 ovarian 3.56% | OVCAR-5 ovarian -78.8% | OVCAR-4 ovarian -59.2% | SK-OV-3 ovarian -70.9% | IGROV1 ovarian -72.8% | OVCAR-3 ovarian -80.7% | HS 578T breast -6.15% | NCI/ADR-RES ovarian -32.1%

Cc1ccc(NC(=O)c2ccc(CN3CCN(C)CC3)cc2)cc1Oc1ccc(-c2[nH]nc3ncnc(N)c23)cc1
inactive: SR leukemia 80.2% | RPMI-8226 leukemia 75.5% | OVCAR-8 ovarian 99.5% | OVCAR-5 ovarian 101% | OVCAR-4 ovarian 99.1% | SK-OV-3 ovarian 93.7% | IGROV1 ovarian 90% | OVCAR-3 ovarian 88.4% | HS 578T breast 82.8% | NCI/ADR-RES ovarian 100%

CN(C)CCNC(=O)c1ccc(-c2nc3ccc4[nH]ncc4c3c3c2COCC3)cc1
active: SR leukemia -25.1% | OVCAR-4 ovarian 2.78% | IGROV1 ovarian 0.798% | OVCAR-3 ovarian -6.74% | HS 578T breast -19.6%
inactive: RPMI-8226 leukemia 44.3% | OVCAR-8 ovarian 11% | OVCAR-5 ovarian 27.5% | SK-OV-3 ovarian 14% | NCI/ADR-RES ovarian 92.2%

C=C1CC[C@@H]2[C@](C)(CO)[C@H](O)CC[C@@]2(C)[C@@H]1C/C(O)=C1\CCOC1=O
inactive: SR leukemia 83.6% | RPMI-8226 leukemia 83.8% | OVCAR-8 ovarian 98.5% | OVCAR-5 ovarian 120% | OVCAR-4 ovarian 94.7% | SK-OV-3 ovarian 113% | IGROV1 ovarian 107% | OVCAR-3 ovarian 93.2% | HS 578T breast 92.3% | NCI/ADR-RES ovarian 98%

Nc1ccccc1NC(=O)c1ccc(NC(=O)C/C=C/c2cccnc2)cc1
active: RPMI-8226 leukemia 6.76%
inactive: SR leukemia 30.7% | OVCAR-8 ovarian 26.3% | OVCAR-5 ovarian 29.7% | OVCAR-4 ovarian 39.8% | SK-OV-3 ovarian 44.5% | IGROV1 ovarian 23.3% | OVCAR-3 ovarian 33.2% | HS 578T breast 30.3% | NCI/ADR-RES ovarian 50.8%

N/C(=N\C(N)=N\c1nc2ccccc2s1)c1ccc2ccccc2c1
active: SR leukemia -17.6%
inactive: RPMI-8226 leukemia 76.7% | OVCAR-8 ovarian 84.8% | OVCAR-5 ovarian 102% | OVCAR-4 ovarian 85% | SK-OV-3 ovarian 116% | IGROV1 ovarian 55.3% | OVCAR-3 ovarian 109% | HS 578T breast 90.9% | NCI/ADR-RES ovarian 30.3%

C[C@@H](Nc1c(C#N)cnc2ccc(-c3cnc(Cl)c(NS(C)(=O)=O)c3)cc12)c1ccccc1
inactive: OVCAR-8 ovarian 16.3% | NCI/ADR-RES ovarian 31.5%
active: SR leukemia -14.1% | RPMI-8226 leukemia -34.9% | OVCAR-5 ovarian 4.76% | OVCAR-4 ovarian 0.536% | SK-OV-3 ovarian -7.04% | IGROV1 ovarian -30.4% | OVCAR-3 ovarian 4.33% | HS 578T breast -15.9%

O=S(=O)(NCCNc1nccc(-n2cnc3ccccc32)n1)c1ccc(C(F)(F)F)cc1
inactive: SR leukemia 35.5% | RPMI-8226 leukemia 44.9% | OVCAR-8 ovarian 63.5% | OVCAR-5 ovarian 86.2% | OVCAR-4 ovarian 28.4% | SK-OV-3 ovarian 62.2% | IGROV1 ovarian 66.4% | OVCAR-3 ovarian 72.9% | HS 578T breast 42.9% | NCI/ADR-RES ovarian 55.9%

O=S(=O)(NCCCNc1nccc(-c2[nH]c(-c3ccccc3)nc2-c2ccc(Cl)c(O)c2)n1)c1cccc(F)c1
inactive: SR leukemia 39.4% | RPMI-8226 leukemia 41.1% | OVCAR-8 ovarian 50.1% | OVCAR-5 ovarian 85.4% | OVCAR-4 ovarian 71.8% | SK-OV-3 ovarian 105% | IGROV1 ovarian 57.9% | OVCAR-3 ovarian 60.3% | HS 578T breast 96.2% | NCI/ADR-RES ovarian 73.2%

O=C(CN1CCN(c2cc(=O)n(-c3ccccc3)c3ccccc23)CC1)Nc1nc(-c2ccccc2)cs1
inactive: SR leukemia 51.3% | RPMI-8226 leukemia 46.2% | OVCAR-8 ovarian 69.8% | OVCAR-5 ovarian 94.1% | OVCAR-4 ovarian 23.3% | SK-OV-3 ovarian 70.7% | IGROV1 ovarian 67.5% | OVCAR-3 ovarian 72.5% | HS 578T breast 82.9% | NCI/ADR-RES ovarian 62.7%

CC(=O)Nc1cccc(Nc2nc(N[C@H](C)c3ccccc3)c3ccccc3n2)c1
active: SR leukemia -7.47% | RPMI-8226 leukemia -20.3%
inactive: OVCAR-8 ovarian 74.8% | OVCAR-5 ovarian 70.6% | OVCAR-4 ovarian 34.9% | SK-OV-3 ovarian 94.8% | IGROV1 ovarian 51.8% | OVCAR-3 ovarian 55.9% | HS 578T breast 80.5% | NCI/ADR-RES ovarian 39.1%

COc1ccc(Oc2ccc(/C=N/NC(=O)CSc3nc4ccccc4c(=O)n3-c3ccc(Cl)cc3)cc2)cc1
active: OVCAR-3 ovarian -56.8% | HS 578T breast -4.46%
inactive: SR leukemia 72.8% | RPMI-8226 leukemia 85.1% | OVCAR-8 ovarian 85.7% | OVCAR-5 ovarian 81.2% | OVCAR-4 ovarian 72.5% | SK-OV-3 ovarian 66.3% | IGROV1 ovarian 48.7% | NCI/ADR-RES ovarian 51.1%

O=C1[C@H]2Cc3c([nH]c4ccccc34)[C@@H](c3c(Cl)cccc3Cl)N2C(=O)CN1C1CCN(CC2CCCCC2)CC1
inactive: RPMI-8226 leukemia 66.2% | OVCAR-8 ovarian 99.6% | OVCAR-5 ovarian 97.8% | OVCAR-4 ovarian 101% | SK-OV-3 ovarian 109% | IGROV1 ovarian 53.2% | OVCAR-3 ovarian 67.9% | HS 578T breast 73.5% | NCI/ADR-RES ovarian 91.8%
active: SR leukemia -0.0364%

FC(F)(F)c1cc(Nc2cccc(Oc3ccc(NC4=NCCN4)nc3)c2)ccc1Cl
active: SR leukemia -28.1% | RPMI-8226 leukemia -37.6% | OVCAR-5 ovarian 3.8% | IGROV1 ovarian -1.17% | OVCAR-3 ovarian -40.3% | NCI/ADR-RES ovarian -10.6%
inactive: OVCAR-8 ovarian 30.8% | OVCAR-4 ovarian 28.2% | SK-OV-3 ovarian 71% | HS 578T breast 39.7%

C=CCN(C)S(=O)(=O)/N=C1\NC(=O)NC1=C(Cl)Cl
active: SR leukemia -18.7% | RPMI-8226 leukemia 5.23% | OVCAR-5 ovarian -37.5% | IGROV1 ovarian -37.4% | OVCAR-3 ovarian -84.3%
inactive: OVCAR-8 ovarian 61.2% | OVCAR-4 ovarian 89.1% | SK-OV-3 ovarian 104% | HS 578T breast 80.5% | NCI/ADR-RES ovarian 72.5%

Cn1ccnc1C(=O)/C=C/c1ccc(NC(=O)c2c(F)c(F)c(F)c(F)c2F)cc1
inactive: SR leukemia 70.2% | RPMI-8226 leukemia 80.6% | OVCAR-8 ovarian 102% | OVCAR-5 ovarian 111% | OVCAR-4 ovarian 106% | SK-OV-3 ovarian 129% | IGROV1 ovarian 98.9% | OVCAR-3 ovarian 107% | HS 578T breast 112% | NCI/ADR-RES ovarian 108%

COc1c(N2CC3CCCNC3C2)c(F)cc2c(=O)c(C(=O)N/N=C/c3ccc4c(c3)OCO4)cn(C3CC3)c12 (stereo not given)
inactive: RPMI-8226 leukemia 60.9% | OVCAR-8 ovarian 54% | OVCAR-5 ovarian 87.3% | OVCAR-4 ovarian 90.5% | SK-OV-3 ovarian 99.7% | IGROV1 ovarian 51% | OVCAR-3 ovarian 29.4% | HS 578T breast 103% | NCI/ADR-RES ovarian 63.6%
active: SR leukemia -24.3%

NC(N)=Nc1ccc(Oc2cccc(NC(N)=Nc3ccc(I)cc3F)c2)cn1
inactive: RPMI-8226 leukemia 34.1% | OVCAR-8 ovarian 77.6% | OVCAR-5 ovarian 49% | OVCAR-4 ovarian 66.6% | SK-OV-3 ovarian 67.2% | IGROV1 ovarian 39.7% | OVCAR-3 ovarian 41.7% | HS 578T breast 53.3% | NCI/ADR-RES ovarian 95.2%
active: SR leukemia 7.24%

COc1ccc(/C=C(\C#N)C(=O)N2c3ccccc3Sc3ccc(SC)cc32)cc1F
inactive: SR leukemia 121% | RPMI-8226 leukemia 95.6% | OVCAR-8 ovarian 91.4% | OVCAR-5 ovarian 86.5% | OVCAR-4 ovarian 75.4% | SK-OV-3 ovarian 100% | IGROV1 ovarian 91.1% | OVCAR-3 ovarian 93.4% | HS 578T breast 85% | NCI/ADR-RES ovarian 92.7%

Nc1nc(Nc2ccccc2SSc2ccccc2Nc2nc(N)nc(-c3ccccc3)n2)nc(-c2ccccc2)n1
inactive: RPMI-8226 leukemia 11.2% | OVCAR-8 ovarian 73.9% | OVCAR-5 ovarian 107% | OVCAR-4 ovarian 63% | SK-OV-3 ovarian 130% | IGROV1 ovarian 52.2% | OVCAR-3 ovarian 90.3% | HS 578T breast 84.3% | NCI/ADR-RES ovarian 14.9%
active: SR leukemia -47%

CCOc1ccc(NC2=C(Cl)C(=O)c3nc(C)ccc3C2=O)cc1
inactive: OVCAR-5 ovarian 54.8% | SK-OV-3 ovarian 79.8% | HS 578T breast 49%
active: SR leukemia -27.4% | RPMI-8226 leukemia -19.3% | OVCAR-8 ovarian 1.03% | OVCAR-4 ovarian -97.5% | IGROV1 ovarian -82.4% | OVCAR-3 ovarian -97.2% | NCI/ADR-RES ovarian -15.6%
